From PubChem BioAssay (NCATS)
Inconclusive results are not listed. A call without a number means that no potency is given here. The source made the active and inactive calls. Calls come from the whole dose curve; as a rule, active = well fitted curve in the direction sought with a large enough effect; inconclusive = small, poorly fitted or top-dose-only effect, or another doubt; inactive = no such curve, though single readings can be large; an effect the other way counts as inactive or inconclusive.

Tests used:
[1] = molecular target: Glutaminase kidney isoform, mitochondrial (Homo sapiens) (UniProt O94925); test: qHTS for Inhibitors of Glutaminase (GLS): LOPAC Validation (AID 624146); note: nearly all actives have a fitted effect of over 60% in size; note: potency is the fitted concentration of half-maximal effect
Glutaminase kidney isoform, mitochondrial (Homo sapiens), sequence (O94925 whole entry, looked up, canonical isoform): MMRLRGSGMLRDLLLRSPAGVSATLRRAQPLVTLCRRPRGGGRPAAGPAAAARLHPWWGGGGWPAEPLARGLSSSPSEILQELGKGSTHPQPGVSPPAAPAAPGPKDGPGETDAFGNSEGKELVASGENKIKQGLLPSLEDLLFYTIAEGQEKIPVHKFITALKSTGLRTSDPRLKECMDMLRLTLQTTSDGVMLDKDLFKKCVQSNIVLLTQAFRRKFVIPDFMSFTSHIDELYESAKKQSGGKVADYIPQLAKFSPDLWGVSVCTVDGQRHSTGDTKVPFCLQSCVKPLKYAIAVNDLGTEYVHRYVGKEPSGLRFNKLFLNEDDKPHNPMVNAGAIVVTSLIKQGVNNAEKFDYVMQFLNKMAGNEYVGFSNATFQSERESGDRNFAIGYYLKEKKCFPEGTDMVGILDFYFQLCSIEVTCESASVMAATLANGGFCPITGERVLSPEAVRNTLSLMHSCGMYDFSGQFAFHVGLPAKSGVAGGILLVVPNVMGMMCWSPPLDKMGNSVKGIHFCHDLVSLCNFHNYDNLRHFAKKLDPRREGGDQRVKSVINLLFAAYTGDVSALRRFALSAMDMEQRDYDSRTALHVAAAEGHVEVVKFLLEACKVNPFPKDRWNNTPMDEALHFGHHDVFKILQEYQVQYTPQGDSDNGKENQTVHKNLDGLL
Method in brief: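 Glutamate formation by hKGA was monitored fluorometrically using coupled glutamate oxidase, HRP and Amplex Red. Substrate was added as 1 mM L-glutamine solution; incubation was 30 min at RT after an initial read.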

[2] = qHTS of Trypanosoma Brucei Inhibitors: LOPAC Validation (AID 624147)
Method in brief: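 Screened from lowest to highest concentration, compounds were pinned into TbPYK/substrate mixtures, and ADP (130 uM final) was added. Plates sat at room temperature for 45 min prior to Kinase-Glo Plus detection by luminescence.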

[3] = molecular target: Glucagon-like peptide 1 receptor (Homo sapiens) (UniProt P43220); test: qHTS of GLP-1 Receptor Agonists: LOPAC Validation (AID 624148);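 note: higher luminescence signal means agonism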
Glucagon-like peptide 1 receptor (Homo sapiens), sequence (P43220 whole entry, looked up): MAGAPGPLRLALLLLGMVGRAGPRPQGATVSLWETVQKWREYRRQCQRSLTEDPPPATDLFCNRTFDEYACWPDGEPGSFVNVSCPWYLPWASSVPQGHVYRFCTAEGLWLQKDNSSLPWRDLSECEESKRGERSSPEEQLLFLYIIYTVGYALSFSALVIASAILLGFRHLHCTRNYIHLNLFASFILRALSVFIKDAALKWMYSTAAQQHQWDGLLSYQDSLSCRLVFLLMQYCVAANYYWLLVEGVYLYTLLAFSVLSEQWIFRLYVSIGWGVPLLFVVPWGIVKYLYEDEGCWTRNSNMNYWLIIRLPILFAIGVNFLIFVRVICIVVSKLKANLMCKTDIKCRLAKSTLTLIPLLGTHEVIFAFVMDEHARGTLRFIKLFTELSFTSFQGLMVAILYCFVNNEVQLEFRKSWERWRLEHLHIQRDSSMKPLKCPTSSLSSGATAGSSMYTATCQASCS
Method in brief: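 HEK293 cells stably co-expressing a cAMP-responsive luciferase reporter and a hypersensitive GLP-1R were plated 12 h at 37 °C and exposed to compounds for 4-6 hr at 37 °C, 5% CO2. Luminescence was read 12 min after adding detection reagent.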

[4] = qHTS of Nrf2 Activators: LOPAC Validation (AID 624149)
Method in brief: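 AREc32_Fluc cells, 1000/well in OPTI-MEM with 5% FBS, grown overnight, then exposed to compounds for 24 hr at 37 deg C, 5% CO2. ARE-driven firefly luciferase read by Steady-Glo luminescence after 30 min at RT.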

[5] = HTS Assay for Allosteric Antagonists of the Human D2 Dopamine Receptor: Hit Validation in HTRF (AID 624455);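 note: stable D1 dopamine receptor cell line scored for blocking the D1 response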
Method in brief: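 Hit validation in cells stably expressing the D1 dopamine receptor, run in HTRF format. Compounds were tested for their ability to inhibit the D1-mediated response.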

[6] = molecular target: Arylsulfatase A (Homo sapiens) (UniProt P15289); test: qHTS screen for enhancers of Arylsulfatase A (ASA1): LOPAC Validation Assay (AID 720538)
Arylsulfatase A (Homo sapiens), sequence (P15289 whole entry, looked up): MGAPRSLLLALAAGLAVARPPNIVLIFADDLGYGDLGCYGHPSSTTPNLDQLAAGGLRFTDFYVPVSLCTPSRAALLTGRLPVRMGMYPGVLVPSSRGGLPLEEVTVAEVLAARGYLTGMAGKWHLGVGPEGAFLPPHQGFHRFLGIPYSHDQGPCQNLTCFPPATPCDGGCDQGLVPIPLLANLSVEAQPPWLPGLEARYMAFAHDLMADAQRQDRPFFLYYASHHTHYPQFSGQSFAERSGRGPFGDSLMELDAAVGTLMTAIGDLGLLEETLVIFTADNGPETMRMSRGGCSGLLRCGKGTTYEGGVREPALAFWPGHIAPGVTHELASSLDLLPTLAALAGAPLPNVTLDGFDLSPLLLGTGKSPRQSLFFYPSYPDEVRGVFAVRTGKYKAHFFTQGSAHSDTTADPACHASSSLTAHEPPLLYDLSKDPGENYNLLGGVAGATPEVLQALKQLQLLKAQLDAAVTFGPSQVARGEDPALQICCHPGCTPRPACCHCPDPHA
Method in brief: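 Read-out: fluorescence at Ex=525/Em=598 nm after 1N NaOH final stop. Patient fibroblasts carrying ASA-I179S had 48h compound exposure, then 14h room-temperature pNCS hydrolysis (0.5mM final) in lysis buffer. Signal increase = enhanced activity.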

[7] = qHTS for compounds that reverse cellular toxicity of Amyloid beta (A-beta) peptide in yeast: LOPAC Validation Assay (AID 720559)
Method in brief: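 OD600 growth readout after 48 hr at 30 C; A-beta-toxic yeast plus pinned compounds in medium. Normalization: DMSO = negative, equimolar FeCl3 + clioquinol = positive.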

[8] = qHTS for Activators of Parkin Expression: LOPAC Validation Assay (NLuc Reporter) (AID 720572; note: potency is the fitted concentration of half-maximal effect)
Method in brief: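 Neuronal line stably carrying a FLuc/NLuc coincidence reporter under the Parkin promoter, seeded 24 h, then dosed in 7-point series for 24 h at 37 C. NLuc luminescence read after FLuc; normalized to DMSO and positive control (100%).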

[9] = qHTS for Activators of Parkin Expression: LOPAC Validation Assay (FLuc Reporter) (AID 720573)
Method in brief: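 FLuc luminescence read-out from a neuronal line expressing a Parkin-promoter-driven coincidence reporter. Cells treated 24 h at 37 C, 5% CO2 with compounds at 7 concentrations; signal increase normalized to DMSO and positive control.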

| SMILES | Potency [1] | Potency [2] | outcome [3] | Potency [4] | Potency [5] | Potency [6] | outcome [7] | Potency [8] | outcome [9] |
| --- | --- | --- | --- | --- | --- | --- | --- | --- | --- |
| COc1ccc2c(c1)/C(=C/c1cnc[nH]1)C(=O)N2 | inactive | inactive | inactive | inactive | inactive | inactive | inactive | 23.1 µM (active) | inactive |
| C[C@H](Cc1ccc2c(c1)OC(C(=O)O)(C(=O)O)O2)NC[C@H](O)c1cccc(Cl)c1 | inactive | inactive | inactive | inactive | inactive | inactive | inactive | inactive | inactive |
| N[C@@H](Cn1ccc(=O)[nH]c1=O)C(=O)O | inactive | inactive | inactive | inactive | inactive | inactive | inactive | inactive | inactive |
| CO[C@H]1CC=C2CCN3CCC4=C(CC(=O)OC4)[C@]23C1 | inactive | inactive | inactive | inactive | inactive | inactive | inactive | inactive | inactive |
| C[N+]1(C)CCN(c2ccccc2)CC1 | inactive | inactive | inactive | inactive | inactive | inactive | inactive | inactive | inactive |
| COc1ccc(CNC(=O)/C=C/c2ccc3[nH]cc(CCN(C)C)c3c2)cc1 | inactive | inactive | inactive | inactive | inactive | inactive | inactive | inactive | inactive |
| OC1CCCCC1N1CCC(c2ccccc2)CC1 (stereo not given) | inactive | inactive | inactive | inactive | inactive | inactive | inactive | inactive | inactive |
| Ic1ccccc1CNC1C2CCN(CC2)C1C(c1ccccc1)c1ccccc1 (stereo not given) | inactive | inactive | inactive | inactive | inactive | inactive | inactive | inactive | inactive |
| C/C(O)=C(\C#N)C(=O)Nc1cc(Br)ccc1Br | inactive | inactive | inactive | inactive | inactive | inactive | inactive | inactive | inactive |
| CCN(CCCl)Cc1ccccc1Br | inactive | inactive | inactive | inactive | inactive | inactive | inactive | inactive | inactive |
| CCCN(CCC)CCc1c[nH]c2ccc(C(N)=O)cc12 | inactive | inactive | inactive | inactive | inactive | inactive | inactive | inactive | inactive |
| CCCn1c(=O)c2[nH]c(C3CCCC3)nc2n(CCCOC(=O)c2ccc(S(=O)(=O)F)cc2)c1=O | inactive | inactive | inactive | inactive | inactive | inactive | inactive | inactive | inactive |
| N[C@@H](CCl)C(=O)O | inactive | inactive | inactive | inactive | inactive | inactive | inactive | inactive | inactive |
| CCCN(CCC)C1Cc2cc(OC)c(OC)cc2C1 | inactive | inactive | inactive | inactive | inactive | inactive | inactive | inactive | inactive |
| NCCc1ccc(S(=O)(=O)F)cc1 | inactive | inactive | inactive | inactive | inactive | inactive | inactive | inactive | inactive |
| c1ccc2c(c1)[I+]c1ccccc1-2 | inactive | inactive | inactive | inactive | inactive | inactive | inactive | inactive | inactive |
| CN1CC[C@@]2(C)c3cc(OC(=O)Nc4ccccc4)ccc3N(C)[C@@H]12 | 1.12 µM (active) | inactive | inactive | inactive | inactive | inactive | inactive | inactive | inactive |
| OCc1cnc[nH]1 | inactive | inactive | inactive | inactive | inactive | inactive | inactive | inactive | inactive |
| CCS(=O)(=O)Nc1cccc(C(=C2CCCCC2)c2cnc[nH]2)c1 | inactive | inactive | inactive | inactive | inactive | inactive | inactive | inactive | inactive |
| CC1(C(=O)O)C2CCC(O2)C1(C)C(=O)O (stereo not given) | inactive | inactive | inactive | inactive | inactive | inactive | inactive | inactive | inactive |
